Data reported in PubChem BioAssay (EPA / NIEHS).
Inconclusive results are not listed. The source made the active and inactive calls. How the source made its calls, unless noted: active means hit-call score of the fitted dose curve at least 0.9, where 1 is the maximum; inactive means score below 0.9.

Columns and labels:
[1] = target: Glucocorticoid receptor (Homo sapiens) (UniProt P04150); experiment: ATG_GR_TRANS: Attagene TRANS-FACTORIAL HepG2 Assay for human Glucocorticoid Receptor (GR) (AID 2282978; active means hit-call score of the fitted dose curve at least 0.9, where 1 is the maximum;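 further: activators score as hits since higher reporter transcript over DMSO is fitted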); conditions: HepG2 Attagene TRANS GR reporter, mRNA transcription
Sequence of Glucocorticoid receptor (Homo sapiens) (P04150 whole entry, looked up, the tested form may be a part): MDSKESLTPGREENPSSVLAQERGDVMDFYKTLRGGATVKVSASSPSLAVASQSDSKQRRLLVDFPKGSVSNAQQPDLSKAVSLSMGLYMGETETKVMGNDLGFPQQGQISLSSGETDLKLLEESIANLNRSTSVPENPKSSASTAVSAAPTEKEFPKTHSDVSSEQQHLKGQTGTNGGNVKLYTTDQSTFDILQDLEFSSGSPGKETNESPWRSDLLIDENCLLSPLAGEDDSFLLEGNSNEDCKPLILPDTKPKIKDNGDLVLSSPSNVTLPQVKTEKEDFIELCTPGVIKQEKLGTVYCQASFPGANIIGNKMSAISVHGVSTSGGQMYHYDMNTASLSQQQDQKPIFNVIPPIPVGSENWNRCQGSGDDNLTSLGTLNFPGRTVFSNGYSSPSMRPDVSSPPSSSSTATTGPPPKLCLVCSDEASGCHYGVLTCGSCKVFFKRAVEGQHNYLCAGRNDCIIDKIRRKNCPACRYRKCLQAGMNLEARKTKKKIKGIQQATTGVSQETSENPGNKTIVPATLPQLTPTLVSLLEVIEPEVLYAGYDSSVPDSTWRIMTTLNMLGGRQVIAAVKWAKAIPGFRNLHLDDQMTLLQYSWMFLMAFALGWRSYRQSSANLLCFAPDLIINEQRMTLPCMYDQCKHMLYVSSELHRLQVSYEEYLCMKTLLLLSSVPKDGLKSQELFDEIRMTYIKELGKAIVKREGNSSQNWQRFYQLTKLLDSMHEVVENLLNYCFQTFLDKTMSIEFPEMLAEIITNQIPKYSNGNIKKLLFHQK
Summary of the method: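 HepG2 cells transiently transfected with GAL4-UAS reporter units and exogenous GR-Gal4 chimera, dosed 24 h. Reporter mRNA by RT-PCR, FAM labeling, HpaI digest and capillary electrophoresis; gain-of-signal fit versus DMSO.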

[2] = target: Oxysterols receptor LXR-beta (Homo sapiens) (UniProt P55055); experiment: ATG_LXRb_TRANS: Attagene TRANS-FACTORIAL HepG2 Assay for human Liver X Receptor beta (LXRb) (AID 2282981; active means hit-call score of the fitted dose curve at least 0.9, where 1 is the maximum); conditions: HepG2 Attagene TRANS GAL4-LXRb reporter, mRNA
Sequence of Oxysterols receptor LXR-beta (Homo sapiens) (P55055 whole entry, looked up, the tested form may be a part): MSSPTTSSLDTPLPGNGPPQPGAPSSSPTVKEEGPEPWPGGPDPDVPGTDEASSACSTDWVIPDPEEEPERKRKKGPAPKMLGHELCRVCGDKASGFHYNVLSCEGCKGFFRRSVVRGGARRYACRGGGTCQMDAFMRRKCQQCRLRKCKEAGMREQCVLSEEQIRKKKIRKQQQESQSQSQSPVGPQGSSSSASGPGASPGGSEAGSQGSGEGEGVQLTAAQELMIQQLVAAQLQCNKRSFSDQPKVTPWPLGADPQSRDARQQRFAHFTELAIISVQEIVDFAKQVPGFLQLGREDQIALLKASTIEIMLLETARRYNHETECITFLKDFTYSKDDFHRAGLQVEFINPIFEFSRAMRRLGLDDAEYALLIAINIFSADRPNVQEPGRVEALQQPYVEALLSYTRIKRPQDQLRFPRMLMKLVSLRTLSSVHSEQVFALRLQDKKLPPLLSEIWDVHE
Summary of the method: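 Multiplexed reporter assay, HepG2, 24 h dosing. Fluorescence of labelled RT-PCR products after capillary electrophoresis gives transcript level; positive fitting direction relative to DMSO.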

[3] = target: Hepatocyte nuclear factor 4-alpha (Homo sapiens) (UniProt P41235); experiment: ATG_HNF4a_TRANS: Attagene TRANS-FACTORIAL HepG2 Assay for human Hepatocyte Nuclear Factor 4 alpha (HNF4a) (AID 2282982; active means hit-call score of the fitted dose curve at least 0.9, where 1 is the maximum); conditions: HepG2 HNF4a transactivation reporter, mRNA readout
Sequence of Hepatocyte nuclear factor 4-alpha (Homo sapiens) (P41235 whole entry, looked up, the tested form may be a part): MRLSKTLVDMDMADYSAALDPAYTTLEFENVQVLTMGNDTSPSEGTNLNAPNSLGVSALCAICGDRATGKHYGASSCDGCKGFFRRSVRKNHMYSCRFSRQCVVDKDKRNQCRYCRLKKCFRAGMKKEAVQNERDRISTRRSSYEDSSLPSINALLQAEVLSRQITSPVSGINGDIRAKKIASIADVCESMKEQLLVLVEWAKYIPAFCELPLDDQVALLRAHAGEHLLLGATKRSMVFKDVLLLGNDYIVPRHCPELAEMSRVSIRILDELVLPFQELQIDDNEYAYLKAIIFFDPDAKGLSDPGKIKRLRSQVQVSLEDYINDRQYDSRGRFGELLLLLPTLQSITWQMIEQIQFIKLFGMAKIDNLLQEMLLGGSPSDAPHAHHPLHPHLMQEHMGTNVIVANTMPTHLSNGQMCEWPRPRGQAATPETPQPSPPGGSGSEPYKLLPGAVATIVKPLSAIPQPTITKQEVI
Summary of the method: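 Endpoint reflects transcriptional activation of a GAL4-UAS reporter by an HNF4a-GAL4 chimera in transfected HepG2 cells, 24 h post-dosing. Fluorescence from RT-PCR products separated by capillary electrophoresis; DMSO baseline.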

[4] = ATG_M_06_TRANS: Attagene TRANS-FACTORIAL HepG2 Assay for M06 Transcription Factor (Internal Marker) (AID 2282983; active means hit-call score of the fitted dose curve at least 0.9, where 1 is the maximum); conditions: HepG2 Attagene TRANS M06 internal marker reporter
Summary of the method: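 Multi-reporter-transfected HepG2, 24 h treatment; reporter transcripts quantified via RT-PCR, primer-extension labelling and CE. DMSO-normalized gain-of-signal fit.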

[5] = target: Nuclear receptor subfamily 4 group A member 2 (Homo sapiens) (UniProt P43354); experiment: ATG_NURR1_TRANS: Attagene TRANS-FACTORIAL HepG2 Assay for human Nuclear Receptor Related Protein 1 (NURR1) (AID 2282985; active means hit-call score of the fitted dose curve at least 0.9, where 1 is the maximum); conditions: HepG2 Attagene TRANS reporter, mRNA readout
Sequence of Nuclear receptor subfamily 4 group A member 2 (Homo sapiens) (P43354 whole entry, looked up): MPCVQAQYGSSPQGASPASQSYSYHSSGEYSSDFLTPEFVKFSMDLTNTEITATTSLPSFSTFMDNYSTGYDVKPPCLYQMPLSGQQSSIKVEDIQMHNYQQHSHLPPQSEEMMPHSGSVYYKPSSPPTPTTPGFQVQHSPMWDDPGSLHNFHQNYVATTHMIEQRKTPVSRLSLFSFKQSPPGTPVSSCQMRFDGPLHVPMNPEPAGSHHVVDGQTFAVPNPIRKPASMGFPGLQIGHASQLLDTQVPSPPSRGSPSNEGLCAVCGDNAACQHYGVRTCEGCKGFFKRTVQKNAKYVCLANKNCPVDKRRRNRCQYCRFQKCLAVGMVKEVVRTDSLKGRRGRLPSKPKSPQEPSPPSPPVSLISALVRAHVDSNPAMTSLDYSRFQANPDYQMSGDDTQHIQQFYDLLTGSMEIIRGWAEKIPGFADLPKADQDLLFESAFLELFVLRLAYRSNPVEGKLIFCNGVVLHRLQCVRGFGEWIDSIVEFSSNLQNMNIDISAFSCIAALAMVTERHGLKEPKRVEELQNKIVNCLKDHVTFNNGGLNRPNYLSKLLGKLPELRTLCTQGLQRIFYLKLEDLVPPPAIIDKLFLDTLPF
Summary of the method: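 Endpoint: reporter mRNA increase relative to DMSO. HepG2 cells transfected with reporter units, treated 24 h; RNA processed by RT-PCR, labelling, HpaI digestion and capillary electrophoresis.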

[6] = target: Transcriptional activator Myb (Homo sapiens) (UniProt P10242); experiment: ATG_Myb_CIS: Attagene CIS-FACTORIAL HepG2 Assay for human Myeloblastosis (Myb) Proto-Oncogene Transcription Factor (AID 2282986); conditions: HepG2 Attagene CIS-FACTORIAL Myb reporter transcription; actives raise or lower the signal
Sequence of Transcriptional activator Myb (Homo sapiens) (P10242 whole entry, looked up): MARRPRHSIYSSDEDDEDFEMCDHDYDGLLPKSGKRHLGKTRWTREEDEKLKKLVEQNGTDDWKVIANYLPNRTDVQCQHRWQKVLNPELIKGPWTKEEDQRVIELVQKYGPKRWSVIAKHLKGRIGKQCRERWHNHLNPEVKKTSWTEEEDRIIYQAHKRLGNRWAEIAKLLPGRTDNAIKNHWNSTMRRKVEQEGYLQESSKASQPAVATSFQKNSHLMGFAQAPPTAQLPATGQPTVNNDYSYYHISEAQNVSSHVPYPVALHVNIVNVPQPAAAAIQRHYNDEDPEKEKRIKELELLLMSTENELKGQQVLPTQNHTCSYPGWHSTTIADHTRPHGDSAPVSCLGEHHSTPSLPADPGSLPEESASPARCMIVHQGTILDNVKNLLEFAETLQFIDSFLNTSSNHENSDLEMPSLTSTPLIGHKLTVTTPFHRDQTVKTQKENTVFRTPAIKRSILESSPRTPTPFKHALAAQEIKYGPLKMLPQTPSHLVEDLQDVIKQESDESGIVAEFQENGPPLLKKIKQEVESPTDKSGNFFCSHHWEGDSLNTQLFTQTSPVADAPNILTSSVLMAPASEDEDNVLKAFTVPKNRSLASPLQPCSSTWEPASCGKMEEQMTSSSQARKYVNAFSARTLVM
Summary of the method: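 Transiently transfected HepG2 cells carrying a multiplexed cis-promoter reporter set report endogenous Myb activity after 24 h compound exposure. Reporter mRNA is read by RT-PCR with capillary electrophoresis of fluorescent products, fitted bidirectionally against DMSO.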

[7] = target: Nuclear respiratory factor 1 (Homo sapiens) (UniProt Q16656); experiment: ATG_NRF1_CIS: Attagene CIS-FACTORIAL HepG2 Assay for human Nuclear Respiratory Factor 1 (NRF1) Orphan Gene (AID 2282987); conditions: HepG2 NRF1 cis-element reporter, Attagene multiplex; actives raise or lower the signal
Sequence of Nuclear respiratory factor 1 (Homo sapiens) (Q16656 whole entry, looked up): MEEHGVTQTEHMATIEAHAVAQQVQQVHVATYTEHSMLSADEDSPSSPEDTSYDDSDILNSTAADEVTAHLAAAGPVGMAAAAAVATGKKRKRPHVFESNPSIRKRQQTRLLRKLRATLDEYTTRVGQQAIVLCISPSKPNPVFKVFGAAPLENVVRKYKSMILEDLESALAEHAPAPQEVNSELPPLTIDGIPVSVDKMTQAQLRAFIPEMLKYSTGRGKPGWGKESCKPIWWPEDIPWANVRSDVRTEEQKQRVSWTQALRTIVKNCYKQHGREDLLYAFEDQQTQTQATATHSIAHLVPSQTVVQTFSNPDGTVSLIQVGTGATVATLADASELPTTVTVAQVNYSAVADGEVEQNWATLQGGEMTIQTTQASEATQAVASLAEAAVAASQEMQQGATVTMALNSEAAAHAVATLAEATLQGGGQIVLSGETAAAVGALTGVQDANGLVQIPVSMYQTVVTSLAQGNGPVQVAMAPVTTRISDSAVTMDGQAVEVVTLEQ
Summary of the method: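 HepG2 cells transiently transfected with multiple cis-regulated reporter units, exposed 24 h. Reporter mRNAs measured by RT-PCR, fluorescent labelling, HpaI digestion and capillary electrophoresis; bidirectional fitting against DMSO.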

[8] = ATG_NFI_CIS: Attagene CIS-FACTORIAL HepG2 Assay for human Nuclear Factor I (NFI) (AID 2282989); conditions: HepG2 cis-regulatory reporter, NFI response element transcription; actives raise or lower the signal
Summary of the method: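 Reporter transcription driven by endogenous transcription factors in HepG2 cells; 24 h treatment. Quantitation by labelled RT-PCR fragments on capillary electrophoresis, gain- or loss-of-signal relative to DMSO.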

[9] = target: Myc proto-oncogene protein (Homo sapiens) (UniProt P01106); experiment: ATG_Myc_CIS: Attagene CIS-FACTORIAL HepG2 Assay for human Myelocytomatosis (Myc) Proto-Oncogene Transcription Factor (AID 2282990); conditions: HepG2, Attagene cis-reporter transcription factor activity; actives raise or lower the signal
Sequence of Myc proto-oncogene protein (Homo sapiens) (P01106 whole entry, looked up): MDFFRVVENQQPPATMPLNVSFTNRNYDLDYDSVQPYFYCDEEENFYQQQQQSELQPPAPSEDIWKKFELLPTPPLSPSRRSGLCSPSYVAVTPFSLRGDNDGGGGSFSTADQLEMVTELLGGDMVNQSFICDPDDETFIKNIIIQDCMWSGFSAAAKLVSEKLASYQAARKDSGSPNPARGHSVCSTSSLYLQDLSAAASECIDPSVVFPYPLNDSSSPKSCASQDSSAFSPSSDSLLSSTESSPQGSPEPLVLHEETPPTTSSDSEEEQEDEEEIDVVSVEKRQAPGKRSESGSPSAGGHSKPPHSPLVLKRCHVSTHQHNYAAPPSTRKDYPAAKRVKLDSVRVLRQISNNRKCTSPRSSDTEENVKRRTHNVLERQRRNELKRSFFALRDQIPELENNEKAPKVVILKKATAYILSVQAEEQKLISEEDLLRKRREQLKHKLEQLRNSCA
Summary of the method: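 Transiently transfected HepG2 cells bearing cis-promoter reporter units for endogenous transcription factors; 24 h exposure. Reporter mRNA measured by RT-PCR, 6-FAM primer extension, HpaI cut and capillary electrophoresis; bidirectional fit relative to DMSO.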

[10] = ATG_NF_kB_CIS: Attagene CIS-FACTORIAL HepG2 Assay for human Nuclear Factor Kappa B (NF-kB) (AID 2282991); conditions: HepG2 Attagene cis-factorial NF-kB reporter mRNA; actives raise or lower the signal
Summary of the method: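 HepG2 cells transfected with cis-promoter-driven reporter units, so endogenous transcription factor activity is measured. Reporter mRNA quantified 24 h after dosing by RT-PCR and capillary electrophoresis, with bidirectional fitting against DMSO.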

[11] = ATG_NRF2_ARE_CIS: Attagene CIS-FACTORIAL HepG2 Assay for human Nuclear Factor Erythroid 2 Related Factor 2 (NFR2) response to Antioxidant Response Elements (ARE) (AID 2282992); conditions: HepG2 Attagene ARE/NRF2 reporter, transcription factor activity; actives raise or lower the signal;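 further: reporter mRNA level measured by RT-PCR and capillary electrophoresis fluorescence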
Summary of the method: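 Readout: reporter mRNA quantified by RT-PCR plus FAM-labelled primer extension, HpaI digestion and capillary electrophoresis, 24 h after dosing transfected HepG2 cells. Gain or loss of signal is fitted bidirectionally against DMSO baseline.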

[12] = ATG_Oct_MLP_CIS: Attagene CIS-FACTORIAL HepG2 Assay for human Octamer-Binding Transcription Factor (Oct) (AID 2282993); conditions: HepG2 Attagene cis-factorial Oct reporter, mRNA; actives raise or lower the signal
Summary of the method: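 Transfected HepG2 cells, 24 h treatment. Reporter mRNA quantified by RT-PCR–capillary electrophoresis; bidirectional fitting against DMSO.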

[13] = target: Cellular tumor antigen p53 (Homo sapiens) (UniProt P04637); experiment: ATG_p53_CIS: Attagene CIS-FACTORIAL HepG2 Assay for human p53 Transcription Factor (AID 2282994); conditions: HepG2 p53 cis-element reporter, Attagene mRNA; actives raise or lower the signal
Sequence of Cellular tumor antigen p53 (Homo sapiens) (P04637 whole entry, looked up): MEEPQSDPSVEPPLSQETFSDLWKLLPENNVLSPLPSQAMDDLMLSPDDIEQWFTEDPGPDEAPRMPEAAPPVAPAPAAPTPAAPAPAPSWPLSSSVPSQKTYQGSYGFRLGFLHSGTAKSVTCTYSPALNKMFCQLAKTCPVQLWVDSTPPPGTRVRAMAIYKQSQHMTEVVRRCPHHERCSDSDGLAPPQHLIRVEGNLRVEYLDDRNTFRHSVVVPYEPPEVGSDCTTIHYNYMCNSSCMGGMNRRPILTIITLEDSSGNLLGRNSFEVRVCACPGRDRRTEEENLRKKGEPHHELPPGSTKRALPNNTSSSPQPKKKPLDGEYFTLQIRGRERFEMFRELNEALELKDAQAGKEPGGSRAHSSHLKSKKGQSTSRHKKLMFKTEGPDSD
Summary of the method: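 Read-out: reporter mRNA by RT-PCR plus capillary electrophoresis with fluorescence detection. Human HepG2 liver cells carried transfected multi-reporter cis-element constructs, dosed 24 h. Gain or loss of signal fitted bidirectionally against DMSO control.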

[14] = target: Bile acid receptor (Homo sapiens) (UniProt Q96RI1); experiment: ATG_FXR_TRANS: Attagene TRANS-FACTORIAL HepG2 Assay for Farnesoid X Receptor (FXR) (AID 2282979; active means hit-call score of the fitted dose curve at least 0.9, where 1 is the maximum;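 further: hits raise reporter mRNA above DMSO so AC50 marks FXR activation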); conditions: HepG2 Attagene TRANS FXR-GAL4 reporter transcription
Sequence of Bile acid receptor (Homo sapiens) (Q96RI1 whole entry, looked up, the tested form may be a part): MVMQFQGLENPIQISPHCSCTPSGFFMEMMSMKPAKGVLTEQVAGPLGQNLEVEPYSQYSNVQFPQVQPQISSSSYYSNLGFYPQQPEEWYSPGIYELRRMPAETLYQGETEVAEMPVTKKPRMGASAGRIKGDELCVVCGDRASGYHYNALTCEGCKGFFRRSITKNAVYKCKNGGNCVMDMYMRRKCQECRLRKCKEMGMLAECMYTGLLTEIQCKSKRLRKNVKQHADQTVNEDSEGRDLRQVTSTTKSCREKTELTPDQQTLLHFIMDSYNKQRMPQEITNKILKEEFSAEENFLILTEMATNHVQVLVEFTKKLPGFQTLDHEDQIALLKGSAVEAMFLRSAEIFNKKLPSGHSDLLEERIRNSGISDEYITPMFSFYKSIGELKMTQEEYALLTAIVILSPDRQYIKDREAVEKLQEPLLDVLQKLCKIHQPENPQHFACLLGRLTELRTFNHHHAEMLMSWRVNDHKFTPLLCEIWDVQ
Summary of the method: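 After 24 h chemical treatment of transfected HepG2 cells, GAL4-UAS reporter transcripts driven by an exogenous FXR-GAL4 fusion were measured by RT-PCR and capillary electrophoresis. Increases over DMSO were fitted.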

[15] = target: Oxysterols receptor LXR-alpha (Homo sapiens) (UniProt Q13133); experiment: ATG_LXRa_TRANS: Attagene TRANS-FACTORIAL HepG2 Assay for human Liver X Receptor alpha (LXRa) (AID 2282980; active means hit-call score of the fitted dose curve at least 0.9, where 1 is the maximum); conditions: HepG2 Attagene TRANS reporter, LXRa transactivation
Summary of the method: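 In this multiplexed TRANS system, compounds act on HepG2 cells carrying GAL4-UAS reporter units and a receptor-GAL4 fusion for 24 h. Induced reporter RNA is amplified, fluorescently labelled and sized by capillary electrophoresis, with DMSO as baseline.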

[16] = ATG_M_32_TRANS: Attagene TRANS-FACTORIAL HepG2 Assay for M32 Transcription Factor (Internal Marker) (AID 2282984; active means hit-call score of the fitted dose curve at least 0.9, where 1 is the maximum;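 further: transcript level of a background control reporter unit measured by RT-PCR and capillary electrophoresis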); conditions: HepG2 Attagene TRANS M32 internal marker reporter
Summary of the method: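 Internal-marker readout from a multiplexed transcription reporter panel. HepG2 cells were transfected with GAL4-UAS reporter units, treated 24 hours, and reporter transcript levels determined by fluorescence after RT-PCR and capillary separation.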

[17] = BSK_3C_uPAR: BioMAP Diversity Plus: 3C Assay for Urokinase-type plasminogen activator receptor (uPAR) Biomarker Activity (AID 2282998); conditions: BioMAP 3C HUVEC, uPAR biomarker ELISA; actives raise or lower the signal
Summary of the method: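 Readout: ELISA for surface uPAR. System: human umbilical vein endothelial primary cells, 24 h after chemical exposure. Analysis: bidirectional fit, DMSO baseline.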

[18] = BSK_4H_Eotaxin3: BioMAP Diversity Plus: 4H Assay for Eotaxin 3 Biomarker Activity (AID 2283000); conditions: primary human endothelial cells (HUVEC); actives raise or lower the signal
Summary of the method: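 ELISA quantitation of CCL26 (Eotaxin-3) protein from chemically dosed human vascular endothelial cells at 24 h; increases and decreases both scored relative to DMSO-treated baseline.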

Row | SMILES | outcome [1] | outcome [2] | outcome [3] | outcome [4] | outcome [5] | outcome [6] | outcome [7] | outcome [8] | outcome [9] | outcome [10] | AC50 [11] | outcome [12] | outcome [13] | outcome [14] | outcome [15] | outcome [16] | AC50 [17] | AC50 [18]
1 | CC(=O)C(C)=O | inactive | inactive | inactive | inactive | inactive | inactive | inactive | inactive | inactive | inactive | 37.4 µM (active) | inactive | inactive | – | – | – | – | –
2 | CN(CCOc1ccc(CC2SC(=O)NC2=O)cc1)c1ccccn1 (configuration not stated) | – | inactive | – | inactive | inactive | inactive | inactive | – | inactive | inactive | 15.1 µM (active) | inactive | inactive | inactive | inactive | inactive | 6.93 µM (active) | 3.97 µM (active)
3 | NC(N)=NC(=O)c1nc(Cl)c(N)nc1N | inactive | inactive | – | inactive | inactive | inactive | inactive | – | – | inactive | 62.6 µM (active) | inactive | inactive | – | – | inactive | – | –
4 | CCCCc1ccc(N)cc1 | inactive | – | inactive | inactive | inactive | inactive | inactive | inactive | inactive | inactive | 27.2 µM (active) | inactive | inactive | – | – | inactive | – | –
